Screening results: PubChem BioAssay, several laboratories
PPC-1+TRAIL kill: compounds killing PPC-1 cancer cells with TRAIL present (potentiator screen, no TRAIL-free arm) | 220,000 compounds, 0.41% hits | cell killing (% activity), % at 4 µM or 5 µM | PPC-1 cells + TRAIL, ATPLite viability luminescence;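 active means cell killing above 50% in the first pass at 4 µM, then a duplicate retest at 5 µM averaging 50% or more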;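 further: plate controls were cells with TRAIL plus DMSO for no effect and medium-only wells lacking cells for full effect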
STAT3 blocker: STAT3 signaling inhibition. inhibition, % at 5.5 µM. U3A cells, IL-6 STAT3-luciferase reporter, luminescence; host cell line lacks STAT1. 190,000 compounds, 0.89% hits. AID 862;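 active means inhibition above the mean inhibition across all screened compounds plus 3 SD, cut at about 44% in these data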;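 further: 0% = DMSO only wells and 100% = 100 µM nifuroxazide control wells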
TRAIL sens C8: caspase-8 TRAIL sensitization. 360,000 compounds, 1% hits. inhibition (viability loss, TRAIL sensitization), % at 10 µM. AID 624354. NB7+C8 cells + TRAIL, ATPlite viability luminescence;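 active means compounds causing at least 50% loss of cell viability in the single-dose screen, relative to plate controls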
HSF1 inhib: HSF1 inhibition. activity change, negative = inhibition, % at 7.5 µM (by protocol). NIH3T3-HGL HSE-luciferase, MG132-induced, luminescence 8 h; stronger effect = lower value. AID 2098. 300,000 compounds, 0.77% hits;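 active means more than half of replicate wells show activity change below -50%, luminescence cut by over half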;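 further: luciferase reports HSF-1 transcriptional activity via heat shock element; 0% = median of DMSO wells and -100% = zero luminescence signal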
STAT1 blocker: reduces IFN-gamma driven STAT1 reporter signal; NIH 3T3 STAT1-luciferase reporter, luminescence; inhibition, % at 5.5 µM; 200,000 compounds, 0.35% hits; AID 920;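 active means inhibition above a set limit, the mean inhibition across all tested compounds plus 3 SD, cut at about 34% in these data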;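 further: 0% = IFN-gamma with DMSO and 100% = IFN-gamma with 300 µM nifuroxazide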
HSP90 refold inh: HSP90 refolding inhibition in rabbit reticulocyte lysate; luciferase refolding luminescence, 3 h; inhibition, % at 5.6 µM; 290,000 compounds, 0.91% hits; AID 1789;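 active means inhibition above the screen-wide mean plus 3 SD, computed separately per campaign, cut at about 16% in these data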;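 further: 0% = DMSO wells and 100% = 60 µM geldanamycin wells; inhibitors lower the luminescence because luciferase stays unfolded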
Active calls of the source: *. The list is not random: actives were taken first. Their share in the collection is about 2.4%.

COc1cc([N+](=O)[O-])ccc1NC(=O)Cn1ccsc1=N was read as PPC-1+TRAIL kill 13.5, STAT3 blocker 2.8, TRAIL sens C8 -0.4, HSF1 inhib -11.7, STAT1 blocker -17.8 and HSP90 refold inh 0.5.
Screening COc1cc2c(cc1OC)C(c1cc(Br)ccc1F)N(C(=O)CCl)CC2 (centres undefined) returned TRAIL sens C8 94.6*, HSF1 inhib -96.8* and HSP90 refold inh 9.2.
For CCCCCCCN(C(=O)CCl)c1cccc(C)c1 the results were PPC-1+TRAIL kill 15.5, STAT3 blocker 15.1, TRAIL sens C8 94.8*, HSF1 inhib -92.7*, STAT1 blocker 7.4 and HSP90 refold inh 4.6.
Oc1ccccc1/C=N/Nc1nn[nH]n1 was read as PPC-1+TRAIL kill -11.7, TRAIL sens C8 17.1, HSF1 inhib -74.7* and HSP90 refold inh -1.3.
COc1cc(OC)c(OC)cc1/C=N/NC(=S)NCC1CCCO1 (centres undefined) was read as PPC-1+TRAIL kill -2.7, STAT3 blocker -4.5, TRAIL sens C8 3.2, HSF1 inhib -69.9*, STAT1 blocker 1.3 and HSP90 refold inh 5.3.
`CCC(C)C(CO)NCCCn1cnc2c(OCc3ccccc3)ncnc21` (centres undefined) gave TRAIL sens C8 -4.1.
For Cc1cc(C(=O)COC(=O)c2n[nH]c(=O)c3ccccc23)c(C)n1C the results were TRAIL sens C8 16.7.
Screening CCc1ccc(OCc2ccc(C(=O)NCc3ccccn3)o2)cc1 returned PPC-1+TRAIL kill -30.9, STAT3 blocker -3.2, TRAIL sens C8 -0.5, HSF1 inhib 13.3, STAT1 blocker -21.3 and HSP90 refold inh 16.7*.
O=C(CCl)Nc1ccccc1C(=O)c1ccccc1 was read as PPC-1+TRAIL kill 12.6, STAT3 blocker 6.6, TRAIL sens C8 -0.5, HSF1 inhib -95.1*, STAT1 blocker 2.2 and HSP90 refold inh -1.0.
Screening Cc1ccc(CCNC(=O)C2CCN(c3nn4c(=O)cc(C)nc4s3)CC2)cc1 returned PPC-1+TRAIL kill 32.7, STAT3 blocker 11.4, TRAIL sens C8 8.3, HSF1 inhib -0.8, STAT1 blocker -6.4 and HSP90 refold inh -1.4.
Screening Cc1nc(N)[nH]c(=O)c1CCCNc1ccc(CCC2(CCl)OCCO2)cc1 returned TRAIL sens C8 -1.4.
CC1(C)CC(=O)C(N=Nc2ccc(OC(F)F)cc2)=C(O)C1 was read as PPC-1+TRAIL kill -3.1, STAT3 blocker 14.5, TRAIL sens C8 1.5, HSF1 inhib -56.1*, STAT1 blocker 14.1 and HSP90 refold inh -1.1.
Screening Cc1ccnc(SCC(=O)N2CCc3ccccc32)n1 returned TRAIL sens C8 -1.1, HSF1 inhib 19.0 and HSP90 refold inh -0.2.
For Cc1c(Cl)cccc1-c1ccc(/C=N/n2cnnc2)o1 the results were PPC-1+TRAIL kill -17.5, STAT3 blocker 12.0, TRAIL sens C8 -15.3, HSF1 inhib 4.5, STAT1 blocker -7.0 and HSP90 refold inh 1.2.
Screening Cc1ccc(Cn2ncc3c(N4CCN(C)CC4)ncnc32)cc1 returned PPC-1+TRAIL kill 22.0, STAT3 blocker 10.6, TRAIL sens C8 14.2, HSF1 inhib -74.6*, STAT1 blocker 0.1 and HSP90 refold inh -3.7.
Screening O=C(N/N=C/c1cccnc1)c1cccc(Cl)c1 returned TRAIL sens C8 0.7, HSF1 inhib 1.1 and HSP90 refold inh -4.8.
O=C(NC1CCCCC1)C1c2ccccc2OCC(=O)N1Cc1cccnc1 (centres undefined) was read as TRAIL sens C8 -5.6.
`COc1ccc(CNC(=O)CN2C(=O)COc3ccc(S(=O)(=O)N4CCOCC4)cc32)cc1` gave TRAIL sens C8 -6.8, HSF1 inhib -3.9 and HSP90 refold inh -3.7.
c1ccc(-c2nnc(-c3ccncc3)nc2-c2ccccc2)cc1 was read as PPC-1+TRAIL kill 10.4, STAT3 blocker -4.9, TRAIL sens C8 -0.6, HSF1 inhib -13.0, STAT1 blocker -3.9 and HSP90 refold inh -0.7.
For O=c1cc(CCl)[nH]c2nc3ccccc3n12 the results were PPC-1+TRAIL kill -7.4, TRAIL sens C8 -1.4, HSF1 inhib -4.8 and HSP90 refold inh 1.2.
`Cc1ccc(-c2cc(N)n(Cc3ccc(Cl)cc3)n2)cc1` gave PPC-1+TRAIL kill 1.4, STAT3 blocker 45.5*, TRAIL sens C8 8.3, HSF1 inhib 10.6, STAT1 blocker 11.8 and HSP90 refold inh 3.8.
`CC(=O)C[C@H]1c2cc(F)ccc2S(=O)(=O)N1c1ccc(N(C)C)cc1` gave TRAIL sens C8 -6.9 and HSF1 inhib -61.6*.
For Cc1noc(NS(=O)(=O)c2ccc(N3Cc4ccccc4C3=O)cc2)c1C the results were PPC-1+TRAIL kill 21.7, STAT3 blocker -6.1, TRAIL sens C8 16.6, HSF1 inhib -85.0*, STAT1 blocker -6.8 and HSP90 refold inh -4.1.
Screening CCCCOc1ccc(N2C(N)=NC(N)=NC23CCCCC3)cc1 returned TRAIL sens C8 8.6, HSF1 inhib -5.4 and HSP90 refold inh -0.4.
`Cc1cccc(NC(=O)COC(=O)CN2C(=O)c3ccccc3C2=O)c1C` gave TRAIL sens C8 -9.2.
`O=C1c2ccc(Cl)cc2S(=O)(=O)c2cccc(C(=O)N3CCN(c4ccc(Cl)cn4)CC3)c21` gave TRAIL sens C8 59.0*.
`O=C(Nc1ccc2cn[nH]c2c1)c1ccccc1F` gave PPC-1+TRAIL kill 15.6, STAT3 blocker 4.0, TRAIL sens C8 21.7, HSF1 inhib 26.3, STAT1 blocker -49.5 and HSP90 refold inh 0.7.
CCOc1ccc(OCCSc2nc3ccccc3o2)cc1 was read as PPC-1+TRAIL kill -2.5, STAT3 blocker -3.9, TRAIL sens C8 6.9, HSF1 inhib 2.5, STAT1 blocker -0.3 and HSP90 refold inh 1.1.
CCCC(=O)Nc1ccc(-c2csc(N/N=C\c3ccncc3)n2)cc1 was read as PPC-1+TRAIL kill 15.0, TRAIL sens C8 71.0*, HSF1 inhib -0.8 and HSP90 refold inh -0.4.
For COc1ccc(OCc2cc(C(=O)N(C)C(C)c3ccon3)no2)c(Cl)c1 (centres undefined) the results were TRAIL sens C8 -5.7, HSF1 inhib 19.1 and HSP90 refold inh -2.2.
CCn1c(C)cc(C(=O)COC(=O)c2ccccc2[N+](=O)[O-])c1C was read as TRAIL sens C8 93.2*.
CNC(=O)C[C@@H]1C(=O)N(C2CCCCC2)CC1(C)C was read as TRAIL sens C8 -3.8.
Screening CCCCNC(=O)C1(C)CCCCN1Cc1ccc(OCc2ccccc2)cc1 (centres undefined) returned TRAIL sens C8 14.1.
For CC(=O)c1cc(F)ccc1OCC(=O)Nc1ccc2c(c1)OCO2 the results were TRAIL sens C8 65.6*.
For Oc1ccc(-c2cn3ccccc3n2)cc1 the results were PPC-1+TRAIL kill 38.4, TRAIL sens C8 62.6*, HSF1 inhib 5.3 and HSP90 refold inh 2.0.
Cc1ccc(C(C)C)cc1OCC(=O)Nc1ccc(-n2cnnn2)cc1 was read as TRAIL sens C8 -10.5.
For CC1(C)N=C(N)N=C(N)N1c1cccc(CC(=O)Nc2ccccc2)c1 the results were TRAIL sens C8 78.0*.
